Results reported in PubChem BioAssay (Tox21).
Several values for one entry are separate records, joined by “and”; a condition that tells them apart may be missing. Equal entries are not always repeated. Results filed as inconclusive are left out. A call without a number means that no potency is given here. Where a structure was tested more than once in an assay, its records may differ in their call. Activity calls are given as the source filed them. Calls follow the shape of the dose curve; as a rule, active = well fitted curve in the direction sought with a large enough effect in the repeat runs; inconclusive = weak or mixed curves; inactive = no such curve, though single readings can be large; an effect the other way counts as inactive or inconclusive.

assay: A CellTox Green Cytotoxicity Assay to monitor cytotoxicity in HepG2 cells - 40 hour (AID 1224879); details: CellTox Green fluorescence; series mostly up to 76.8 µM; cytotoxicity increase: at the top concentration; also: nearly all actives have a fitted effect of over 40% in size; also: potency is read from the fitted curve at half-maximal effect
Summary of the method: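 Measurements at 0, 8, 16, 24, 32 and 40 h of treatment captured CellTox Green fluorescence in HepG2 cells that had been co-plated with reagent and preincubated 5 h at 37 C/5% CO2.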

Question: With `CC1=C(/C=C/C(C)=C/C=C/C(C)=C/CO)C(C)(C)CCC1` as the molecule, how does the “cytotoxicity increase” value read?
Answer: 24.7% (inactive)

Question: For `COC(=O)c1ccc(C(=O)OC)cc1`, which Potency is on record?
Answer: 22.2 µM (active) and inactive

Question: For `CN(C)c1cccc(O)c1`, which “cytotoxicity increase” value is on record?
Answer: 3.23% (inactive)

Question: Which “cytotoxicity increase” value does the source give for `CC1=CC[C@H]2C[C@@H]1C2(C)C` here?
Answer: -18.1% (inactive)

Question: Which Potency does the source give for `CC(C)(C)C1CCC(O)CC1` (stereo not given) here?
Answer: inactive

Question: With `O=S(=O)(O)c1cc(S(=O)(=O)O)c2c(N=Nc3ccccc3)c(O)ccc2c1` as the molecule, how does the Potency read?
Answer: inactive

Question: With `CC#C[C@]1(O)CC[C@H]2[C@@H]3CCC4=CC(=O)CCC4=C3[C@@H](c3ccc(N(C)C)cc3)C[C@@]21C` as the molecule, how does the Potency read?
Answer: inactive

Question: Which Potency does the source give for `O=C(Cl)c1c(Cl)c(Cl)c(C(=O)Cl)c(Cl)c1Cl` here?
Answer: inactive

Question: For `C=C(C)C(=O)OCC(CC)(COC(=O)C(=C)C)COC(=O)C(=C)C`, which Potency is on record?
Answer: inactive and 42.9 µM (active)

Question: For `NC(=O)NNc1ccccc1`, which Potency is on record?
Answer: inactive

Question: For `O=C(c1cc(O)c(O)c(O)c1)c1ccc(O)c(O)c1O`, which Potency is on record?
Answer: inactive

Question: For `O=C(Oc1ccccc1)c1ccc(O)cc1`, which “cytotoxicity increase” value is on record?
Answer: 14.8% (inactive)

Question: For `Cc1cc(O)cc(C)c1Cl`, which “cytotoxicity increase” value is on record?
Answer: 27.3% [at 35.3 µM] (inactive)

Question: With `CC1=C(CC(=O)O)c2cc(F)ccc2/C1=C\c1ccc(S(C)=O)cc1` (stereo not given) as the molecule, how does the Potency read?
Answer: inactive

Question: For `Nc1cc(-c2ccncc2)c[nH]c1=O`, which Potency is on record?
Answer: inactive

Question: For `CCCCCCCCCCC=CC1CC(=O)OC1=O` (stereo not given), which “cytotoxicity increase” value is on record?
Answer: 16.4% (inactive)

Question: Which Potency does the source give for `C=CC(=O)OCCCCCCCC(C)C` here?
Answer: inactive

Question: Which Potency does the source give for `CCCCOCCOCCOC(=O)CCCCC(=O)OCCOCCOCCCC` here?
Answer: inactive

Question: With `CC1(C)CC(N=C=O)CC(C)(CN=C=O)C1` (stereo not given) as the molecule, how does the Potency read?
Answer: inactive

Question: For `NC(=O)/N=N/C(N)=O`, which Potency is on record?
Answer: inactive

Question: For `O=C1O[C@H](CO)[C@@H](O)[C@H](O)[C@H]1O`, which Potency is on record?
Answer: inactive

Question: Which Potency does the source give for `C=C(C)C(=O)OCCCCCC` here?
Answer: inactive

assay: qHTS RealTime-Glo MT Cell Viability Assay in HEK293 cells - 0 hour (AID 1224880); details: RealTime-Glo luminescence; series mostly up to 76.8 µM; activity change, negative = cytotoxicity: at the top concentration; also: top concentration of the series differs between compounds; nearly all actives have a fitted effect of over 45% in size
Summary of the method: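 HEK293 + NanoLuc + prosubstrate, 600 cells/well; 5 h, 37 C/5% CO2; compound 23 nL in DMSO by pintool; 37 C; luminescence read at 0, 8, 16, 24, 32 and 40 h time points.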

Question: Which Potency does the source give for `CC1=C(/C=C/C(C)=C/C=C/C(C)=C/CO)C(C)(C)CCC1` here?
Answer: inactive

Question: For `COC(=O)c1ccccc1O`, which Potency is on record?
Answer: inactive

Question: For `Oc1ccc2ccccc2c1N=Nc1ccccc1`, which Potency is on record?
Answer: inactive

Question: For `C[C@@H](O)[C@H]1C(=O)N2C(C(=O)O)=C(S[C@@H]3CN[C@H](C(=O)N(C)C)C3)[C@H](C)[C@H]12`, which Potency is on record?
Answer: inactive

Question: Which Potency does the source give for `C=C1CC[C@H](O)CC1=C/C=C1\CCC[C@]2(C)[C@@H]([C@H](C)/C=C/[C@H](C)C(C)C)CC[C@@H]12` here?
Answer: inactive

Question: For `CCc1ccc(O)cc1`, which Potency is on record?
Answer: inactive

Question: For `COC(=O)c1ccc(C(=O)OC)cc1`, which Potency is on record?
Answer: inactive

Question: For `OCC#CCO`, which Potency is on record?
Answer: inactive

Question: Which Potency does the source give for `CN(C)c1cccc(O)c1` here?
Answer: inactive

Question: For `COCC(=O)O`, which Potency is on record?
Answer: inactive

Question: For `CC1=CC[C@H]2C[C@@H]1C2(C)C`, which Potency is on record?
Answer: inactive

Question: With `CC(C)(C)C1CCC(O)CC1` (stereo not given) as the molecule, how does the Potency read?
Answer: inactive

Question: For `O=S(=O)(O)c1cc(S(=O)(=O)O)c2c(N=Nc3ccccc3)c(O)ccc2c1`, which Potency is on record?
Answer: inactive

Question: For `CC#C[C@]1(O)CC[C@H]2[C@@H]3CCC4=CC(=O)CCC4=C3[C@@H](c3ccc(N(C)C)cc3)C[C@@]21C`, which Potency is on record?
Answer: inactive

Question: For `S=c1nc[nH]c2nc[nH]c12`, which Potency is on record?
Answer: inactive

Question: Which Potency does the source give for `O=C(Cl)c1c(Cl)c(Cl)c(C(=O)Cl)c(Cl)c1Cl` here?
Answer: inactive

Question: For `Nc1nc2ncc(CNc3ccc(C(=O)N[C@@H](CCC(=O)O)C(=O)O)cc3)nc2c(=O)[nH]1`, which Potency is on record?
Answer: inactive

Question: With `CC1Cc2ccccc2N1NC(=O)c1ccc(Cl)c(S(N)(=O)=O)c1` (stereo not given) as the molecule, how does the Potency read?
Answer: inactive

Question: Which Potency does the source give for `C=C(C)C(=O)OCC(CC)(COC(=O)C(=C)C)COC(=O)C(=C)C` here?
Answer: inactive

Question: With `CCCCCCCCCCCCOCC1CO1` (stereo not given) as the molecule, how does the Potency read?
Answer: inactive

Question: With `CC(C)n1c(/C=C/[C@@H](O)C[C@@H](O)CC(=O)O)c(-c2ccc(F)cc2)c2ccccc21` as the molecule, how does the Potency read?
Answer: inactive

Question: Which Potency does the source give for `NC(=O)NNc1ccccc1` here?
Answer: inactive

Question: Which Potency does the source give for `O=C(c1cc(O)c(O)c(O)c1)c1ccc(O)c(O)c1O` here?
Answer: inactive

Question: Which Potency does the source give for `O=C(Oc1ccccc1)c1ccc(O)cc1` here?
Answer: inactive

Question: For `CCc1ccccc1O`, which Potency is on record?
Answer: inactive

Question: Which Potency does the source give for `Cc1cc(O)cc(C)c1Cl` here?
Answer: inactive

Question: Which Potency does the source give for `CCOC(=O)/C=C\C(=O)OCC` here?
Answer: inactive

Question: For `CC1=C(CC(=O)O)c2cc(F)ccc2/C1=C\c1ccc(S(C)=O)cc1` (stereo not given), which Potency is on record?
Answer: inactive

Question: For `Nc1cc(-c2ccncc2)c[nH]c1=O`, which Potency is on record?
Answer: inactive

Question: For `CCCCCCCCCCC=CC1CC(=O)OC1=O` (stereo not given), which Potency is on record?
Answer: inactive

Question: Which Potency does the source give for `C=CC(=O)OCCCCCCCC(C)C` here?
Answer: inactive

Question: For `CCCCOCCOCCOC(=O)CCCCC(=O)OCCOCCOCCCC`, which Potency is on record?
Answer: inactive

Question: With `O=C(O)c1ccc([N+](=O)[O-])cc1` as the molecule, how does the Potency read?
Answer: inactive

Question: Which Potency does the source give for `CC1(C)CC(N=C=O)CC(C)(CN=C=O)C1` (stereo not given) here?
Answer: inactive

Question: With `NC(=O)/N=N/C(N)=O` as the molecule, how does the Potency read?
Answer: inactive

Question: With `CNC[C@H](O)[C@@H](O)[C@H](O)[C@H](O)CO` as the molecule, how does the Potency read?
Answer: inactive

Question: With `CC(=O)Nc1ccc(C(=O)O)cc1` as the molecule, how does the Potency read?
Answer: inactive

Question: With `O=C1O[C@H](CO)[C@@H](O)[C@H](O)[C@H]1O` as the molecule, how does the Potency read?
Answer: inactive

Question: For `C=C(C)C(=O)OCCCCCC`, which Potency is on record?
Answer: inactive

assay: A CellTox Green Cytotoxicity Assay to monitor cytotoxicity in HEK293 cells - 32 hour (AID 1224881); details: CellTox Green fluorescence; series mostly up to 76.8 µM; cytotoxicity increase: at the top concentration; also: nearly all actives have a fitted effect of over 40% in size; also: potency is read from the fitted curve at half-maximal effect
Summary of the method: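 Tox21 screen in HEK293: membrane-impermeant cyanine dye fluoresces on binding dead-cell DNA; compound pinned 5 h post-seeding, plates held at 37 C, signal read repeatedly through 40 h.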

Question: For `CC1=C(/C=C/C(C)=C/C=C/C(C)=C/CO)C(C)(C)CCC1`, which Potency is on record?
Answer: inactive

Question: Which Potency does the source give for `COC(=O)c1ccccc1O` here?
Answer: inactive

Question: Which “cytotoxicity increase” value does the source give for `Oc1ccc2ccccc2c1N=Nc1ccccc1` here?
Answer: 6.91% (inactive)

Question: For `C[C@@H](O)[C@H]1C(=O)N2C(C(=O)O)=C(S[C@@H]3CN[C@H](C(=O)N(C)C)C3)[C@H](C)[C@H]12`, which Potency is on record?
Answer: inactive

Question: For `C=C1CC[C@H](O)CC1=C/C=C1\CCC[C@]2(C)[C@@H]([C@H](C)/C=C/[C@H](C)C(C)C)CC[C@@H]12`, which Potency is on record?
Answer: inactive

Question: For `CCc1ccc(O)cc1`, which Potency is on record?
Answer: inactive

Question: Which “cytotoxicity increase” value does the source give for `COC(=O)c1ccc(C(=O)OC)cc1` here?
Answer: -0.124% (inactive)

Question: With `OCC#CCO` as the molecule, how does the Potency read?
Answer: inactive

Question: For `CN(C)c1cccc(O)c1`, which Potency is on record?
Answer: inactive

Question: For `COCC(=O)O`, which Potency is on record?
Answer: inactive

Question: Which Potency does the source give for `CC1=CC[C@H]2C[C@@H]1C2(C)C` here?
Answer: inactive

Question: Which Potency does the source give for `CC(C)(C)C1CCC(O)CC1` (stereo not given) here?
Answer: inactive

Question: Which Potency does the source give for `O=S(=O)(O)c1cc(S(=O)(=O)O)c2c(N=Nc3ccccc3)c(O)ccc2c1` here?
Answer: inactive

Question: Which Potency does the source give for `CC#C[C@]1(O)CC[C@H]2[C@@H]3CCC4=CC(=O)CCC4=C3[C@@H](c3ccc(N(C)C)cc3)C[C@@]21C` here?
Answer: inactive

Question: Which Potency does the source give for `S=c1nc[nH]c2nc[nH]c12` here?
Answer: inactive

Question: With `O=C(Cl)c1c(Cl)c(Cl)c(C(=O)Cl)c(Cl)c1Cl` as the molecule, how does the Potency read?
Answer: inactive

Question: Which Potency does the source give for `Nc1nc2ncc(CNc3ccc(C(=O)N[C@@H](CCC(=O)O)C(=O)O)cc3)nc2c(=O)[nH]1` here?
Answer: inactive

Question: Which Potency does the source give for `CC1Cc2ccccc2N1NC(=O)c1ccc(Cl)c(S(N)(=O)=O)c1` (stereo not given) here?
Answer: inactive

Question: With `C=C(C)C(=O)OCC(CC)(COC(=O)C(=C)C)COC(=O)C(=C)C` as the molecule, how does the Potency read?
Answer: inactive and 42.9 µM (active)

Question: With `CCCCCCCCCCCCOCC1CO1` (stereo not given) as the molecule, how does the “cytotoxicity increase” value read?
Answer: -4.78% (inactive)

Question: Which Potency does the source give for `CC(C)n1c(/C=C/[C@@H](O)C[C@@H](O)CC(=O)O)c(-c2ccc(F)cc2)c2ccccc21` here?
Answer: inactive

Question: With `NC(=O)NNc1ccccc1` as the molecule, how does the Potency read?
Answer: inactive

Question: With `O=C(c1cc(O)c(O)c(O)c1)c1ccc(O)c(O)c1O` as the molecule, how does the Potency read?
Answer: inactive

Question: Which Potency does the source give for `O=C(Oc1ccccc1)c1ccc(O)cc1` here?
Answer: inactive

Question: With `CCc1ccccc1O` as the molecule, how does the “cytotoxicity increase” value read?
Answer: 18.2% (inactive)

Question: For `Cc1cc(O)cc(C)c1Cl`, which Potency is on record?
Answer: inactive

Question: Which Potency does the source give for `CCOC(=O)/C=C\C(=O)OCC` here?
Answer: inactive

Question: For `CC1=C(CC(=O)O)c2cc(F)ccc2/C1=C\c1ccc(S(C)=O)cc1` (stereo not given), which Potency is on record?
Answer: inactive

Question: Which Potency does the source give for `Nc1cc(-c2ccncc2)c[nH]c1=O` here?
Answer: inactive

Question: For `CCCCCCCCCCC=CC1CC(=O)OC1=O` (stereo not given), which Potency is on record?
Answer: inactive

Question: For `C=CC(=O)OCCCCCCCC(C)C`, which Potency is on record?
Answer: inactive

Question: For `CCCCOCCOCCOC(=O)CCCCC(=O)OCCOCCOCCCC`, which Potency is on record?
Answer: inactive

Question: With `O=C(O)c1ccc([N+](=O)[O-])cc1` as the molecule, how does the Potency read?
Answer: inactive

Question: Which “cytotoxicity increase” value does the source give for `CC1(C)CC(N=C=O)CC(C)(CN=C=O)C1` (stereo not given) here?
Answer: -10.4% (inactive)

Question: For `NC(=O)/N=N/C(N)=O`, which Potency is on record?
Answer: inactive

Question: For `CNC[C@H](O)[C@@H](O)[C@H](O)[C@H](O)CO`, which Potency is on record?
Answer: inactive

Question: With `CC(=O)Nc1ccc(C(=O)O)cc1` as the molecule, how does the Potency read?
Answer: inactive

Question: With `O=C1O[C@H](CO)[C@@H](O)[C@H](O)[C@H]1O` as the molecule, how does the Potency read?
Answer: inactive

Question: For `C=C(C)C(=O)OCCCCCC`, which Potency is on record?
Answer: inactive
